Several values for one entry are separate records, joined by “and”; a condition that tells them apart may be missing. Identical values can stand only once. About 2,200 (0.55%) of roughly 400,000 compounds were called active. Another 1% or so got no clear call; they are omitted. The sample as a whole holds a higher share of actives than the screen did. A number with no mark means an inactive call. The call rests on the fitted dose curve; in most records, active means well fitted inhibition curve with a large enough effect; inconclusive means small, poorly fitted or top-dose-only effect, or another doubt; inactive means no such curve, though single readings can be large or run the other way.
On the % scale 0 is the no-effect control and ±100 the full control effect; potency means the concentration at half of the fitted maximal effect.

The assay deals with DNA polymerase kappa (Homo sapiens) (UniProt Q9UBT6). Briefly: qHTS for Inhibitors of Polymerase Kappa. To be noted: purified Pol kappa, fluorescent DNA synthesis assay, 10 min; series mostly up to 107 µM; activity, negative = inhibition: at the top concentration. An outline of the steps: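 10 nM Pol kappa was preincubated with compounds for 15 min at room temperature. Reaction started with 50 nM (final) substrate. Fluorescence read kinetically at 0 and 10 min.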
Sequence of DNA polymerase kappa (Homo sapiens) (Q9UBT6 whole entry, looked up): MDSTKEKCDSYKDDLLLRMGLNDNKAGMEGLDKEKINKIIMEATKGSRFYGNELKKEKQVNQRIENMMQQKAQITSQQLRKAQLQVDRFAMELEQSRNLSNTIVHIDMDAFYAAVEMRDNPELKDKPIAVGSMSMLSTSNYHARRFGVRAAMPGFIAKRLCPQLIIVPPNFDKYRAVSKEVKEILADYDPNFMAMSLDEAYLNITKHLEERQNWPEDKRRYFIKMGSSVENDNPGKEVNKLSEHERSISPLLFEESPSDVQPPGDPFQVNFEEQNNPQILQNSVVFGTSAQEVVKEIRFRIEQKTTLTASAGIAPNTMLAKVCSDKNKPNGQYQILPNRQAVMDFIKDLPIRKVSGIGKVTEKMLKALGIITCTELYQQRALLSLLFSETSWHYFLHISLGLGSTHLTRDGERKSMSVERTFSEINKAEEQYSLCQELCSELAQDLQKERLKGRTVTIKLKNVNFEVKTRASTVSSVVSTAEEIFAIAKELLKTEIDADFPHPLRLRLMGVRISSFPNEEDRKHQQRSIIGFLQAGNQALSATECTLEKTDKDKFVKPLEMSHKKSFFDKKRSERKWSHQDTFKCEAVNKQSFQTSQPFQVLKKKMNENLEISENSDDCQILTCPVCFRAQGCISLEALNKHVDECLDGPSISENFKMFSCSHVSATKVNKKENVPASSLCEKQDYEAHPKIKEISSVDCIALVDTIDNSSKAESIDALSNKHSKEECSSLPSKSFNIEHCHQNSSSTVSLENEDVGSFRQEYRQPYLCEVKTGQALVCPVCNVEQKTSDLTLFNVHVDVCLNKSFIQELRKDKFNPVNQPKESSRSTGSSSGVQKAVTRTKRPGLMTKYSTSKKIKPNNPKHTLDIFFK
Background: Quantitative high-throughput screening tests each substance at several concentrations.
Turning to `Cc1ccc(C)c(Nc2nnc(-c3ccc(C)c(S(=O)(=O)N4CCCCC4)c3)c3ccccc23)c1`, the Potency is 79.4 µM (active).
As for `CN1[C@H]2CC(OC(=O)[C@@H](CO)c3ccccc3)C[C@H]1[C@H]1O[C@H]12` (stereo not given in full), the “activity, negative = inhibition” value was -3.18% [at 12 µM].
On to `O=C1OC(C(O)CO)C(O)=C1O` (stereo not given), for which the “activity, negative = inhibition” value was 1.05% [at 60.1 µM].
With `COc1ccc2[nH]c3c(C)c4cc[n+](C)cc4c(C)c3c2c1`, the Potency is 2.38 µM (active) and 11.2 µM (active).
Turning to `COc1cc(OC)c(OC)cc1/C=C1\C=Cc2ccccc21`, the Potency entry was “inactive”.
With `COCCn1c(SCC(=O)N2CCCCCC2)nc2c(c1=O)SCC2`, the “activity, negative = inhibition” value is -18.2%.
With `CN(C(=N)N)c1ccc(/C=C2\C=Cc3ccccc32)cc1`, the “activity, negative = inhibition” value was 0.144%.
`COc1cc2nc(N3CCCN(C)CC3)nc(NC3CC3)c2cc1OC`: the “activity, negative = inhibition” value was 9.12%.
On to `Cc1nc2cnc(N3CCN(C)CC3)nc2n(C[C@H]2CCCO2)c1=O`, for which the “activity, negative = inhibition” value is 1.75% [at 60.1 µM].
Same read-out and setting: next, `CCOc1ccc(NC(=O)c2ncoc2-c2ccco2)cc1`: -6.29% [at 60.1 µM].
As to `O=C(Nc1nc(-c2ccco2)c(-c2ccco2)s1)c1ccco1`, the Potency is 79.4 µM (active).
As to `CCC(C)N(c1ccc(/C=C/c2ccnc3ccccc23)cc1)C(C)CC` (stereo not given), the “activity, negative = inhibition” value is -5.7%.
On to `CCN(CC)CCOc1ccc2c(c1)C(=NNC(=O)c1ccccn1)c1cc(OCCN(CC)CC)ccc1-2`, for which the Potency was 10 µM (active).
In the case of `Cc1nn2c3cc(N4CCOCC4)ccc3nc2c2ccccc12`, the “activity, negative = inhibition” value is -17.6%.
On the same count and under the same terms, the value for `Cn1cccc1C(=O)N1CCC2(CC1)CN(c1cccc(-c3ccccc3)c1)C2` was -7.92% [at 60.1 µM]; that for `O=C(O)c1ccc(/C=C2/SC(=S)N(c3cccc(C(F)(F)F)c3)C2=O)cc1` was -8.36% [at 12 µM].
With `O=C(/C=C/c1ccco1)NC(=S)Nc1ccccc1Br`, the Potency is 50.1 µM (active).
As for `COc1cccc(-c2cc(=O)c3cc(NC(=O)c4ccc(C)cc4)ccc3[nH]2)c1`, the “activity, negative = inhibition” value was -14.5% [at 60.1 µM].
Consider `CC(=O)c1sc2nc(SCC(=O)N3CCCCC3)[nH]c(=O)c2c1C`, for which the Potency was 79.4 µM (active).
As to `CCc1ccc(NC(=O)C2CCCN2S(=O)(=O)c2ccc3nc(-c4ccccc4)[nH]c3c2)cc1` (stereo not given), the Potency was 89.1 µM (active).
As for `COc1ccccc1CNc1nc(-c2c(C)noc2C)nc2ccccc12`, the activity, negative = inhibition was -6.77% [at 60.1 µM].
On to `Cc1cc[n+](C2CCCCC2)cc1`, for which the “activity, negative = inhibition” value was 4.95%.
On the same count and under the same terms, next, `Cc1csc[n+]1CCC1CCCCC1`: -13.7%; `CC1(C)OC2CC(=O)OC[C@@]23C1CC(=O)[C@]1(C)C3CC[C@@]2(C)C(c3ccoc3)OC(=O)C3O[C@@]321` (stereo not given in full): -9.63% [at 60.1 µM]; `COc1cccc(-c2nc(Nc3ccncc3)c3ccccc3n2)c1`: -8.84% [at 60.1 µM].
Still for that read-out and setting: the value for `COc1cc(NS(=O)(=O)c2ccc3c(c2)OCC(C(=O)N2CCCC2)O3)cc(OC)c1` (stereo not given) was -3.15%.
Take `O=[N+]([O-])c1cc(-c2nc(-c3ccccc3)no2)ccc1NCc1ccco1`: the “activity, negative = inhibition” value is -5.16%.
For the molecule `O=c1ccn([C@@H]2O[C@H](COP(=O)(O)OP(=O)(O)OP(=O)(O)O)[C@@H](O)[C@H]2O)c(=O)[nH]1`, the “activity, negative = inhibition” value is 4.9% [at 19.4 µM].
For the molecule `COc1ccc(S(=O)(=O)NC(C)c2ccccc2)cc1C(=O)N1CCCCC1` (stereo not given), the “activity, negative = inhibition” value was -6.85%.
On to `COc1ccc(-c2nc3cnc(Oc4ccccc4)nc3n(Cc3cccs3)c2=O)cc1`, for which the “activity, negative = inhibition” value is 0.602% [at 60.1 µM].
As to `CN(c1ccccc1)S(=O)(=O)c1ccc(Cl)c(C(=O)OCC(=O)N2CCOCC2)c1`, the “activity, negative = inhibition” value is 8.17%.
On the same count and under the same terms, next, `COc1ccc(OCc2n[nH]c(=S)n2N)cc1`: -22.5%; `CNc1ncnc2ccc(-c3cccc(NS(C)(=O)=O)c3)cc12`: -3.17% [at 60.1 µM]; `C(=Nc1ccc(/C=C/c2ccnc3ccccc23)cc1)Nc1ccc(/C=C/c2ccnc3ccccc23)cc1`: -6.28%.
For the molecule `Cn1c(N)c(C(=O)COC(=O)c2ccccc2NCc2ccco2)c(=O)n(C)c1=O`, the “activity, negative = inhibition” value was 6.37%.
Same read-out and setting: next, `O=c1c(-c2cccs2)nc2cnc(Oc3ccccc3)nc2n1-c1ccccc1`: 8.26% [at 60.1 µM].
`O=C(COC(=O)CCC(=O)c1cccs1)NCc1ccco1`: the Potency was 31.6 µM (active).
On to `O=P(O)(O)C(O)c1ccc2ccccc2c1` (stereo not given), for which the “activity, negative = inhibition” value is 8.31% [at 19.4 µM].
`C[C@@H]1O[C@@H](OC[C@H]2O[C@@H](Oc3c(-c4cccc(O)c4O)oc4cc(O)cc(O)c4c3=O)[C@H](O)[C@@H](O)[C@@H]2O)[C@H](O)[C@H](O)[C@H]1O`: the Potency is 7.08 µM (active).
Regarding `COc1ccc(OC)c2sc(N3CCN(C(=O)C4COc5ccccc5O4)CC3)nc12` (stereo not given), the “activity, negative = inhibition” value is 0.367% [at 60.1 µM].
On the same count and under the same terms, next, `COc1cccc(Cn2c(=O)cnc3cncnc32)c1`: 3.62% [at 60.1 µM].
On the same count and under the same terms, next, `Cc1cccc(-c2cc(=O)c3cc(C)ccc3o2)c1`: -11.6% [at 19.4 µM]; `Nc1nc(N)c(N=O)c(N)n1`: -14.6%.
As to `Cc1ccc(C(=O)O)cc1-c1ccc(/C=C2\SC(=O)N(CC(=O)Nc3ccc4c(c3)OCO4)C2=O)o1`, the Potency is 28.2 µM (active).
For `O=C(/C=C/c1cccc(F)c1)NC1CC1`, the “activity, negative = inhibition” value was 10.9% [at 19.4 µM].
On the same count and under the same terms, the value for `OCC(CO)NC1C[C@](O)(CO)[C@@H](O)[C@H](O)[C@H]1O` (stereo not given in full) was -3.61% [at 60.1 µM].
For `COc1cc(/C=C2\C(=N)N3N=C(CC(=O)N4CCOCC4)SC3=NC2=O)cc(OC)c1OC`, the Potency was 31.6 µM (active).
As to `CC(=O)c1ccc(NC(=O)CSc2nnc(NC(=O)Nc3ccccc3)s2)cc1`, the “activity, negative = inhibition” value is 5.47% [at 60.1 µM].
For the molecule `C=C1c2c(Cl)ccc(O)c2C(O)=C2C(=O)[C@]3(O)C(O)=C(C(N)=O)C(=O)[C@@H](N(C)C)[C@@H]3[C@@H](O)C12` (stereo not given in full), the Potency is 3.98 µM (active).
With `CC1OC(OCC2OC(Oc3c(-c4ccc(O)c(O)c4)oc4cc(O)cc(O)c4c3=O)C(O)C(O)C2O)[C@@H](O)C(O)C1O` (stereo not given in full), the Potency was 10 µM (active).

Values taken from PubChem BioAssay AID588579 (National Center for Advancing Translational Sciences (NCATS), 2011).
